In PubChem BioAssay:
Calls of active or inactive are those of the source.

How the values were obtained:
[1] = small molecules captured by biotinylated probe aFSTL3 – biochemical, small-molecule microarray, fluorescence 635/667, stem cell growth factor project, primary screen (AID 1064); settings: higher = more signal;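 also: measures binding of the biotinylated anti-FSTL3 antibody to printed compounds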
[2] = binders from COS7 lysate, DM2A8 probe, primary screen, torsin A project, cell lysate, small-molecule microarray, fluorescence 635/667 (AID 1065); settings: higher = more signal, COS7 lysate expressing mutant human TOR1A
[3] = small molecules captured by biotinylated probe aFGF2 – biochemical, small-molecule microarray, fluorescence 635/667, stem cell growth factor project, primary screen (AID 1067); settings: higher = more signal;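 also: measures binding of biotinylated aFGF2 protein to printed compounds on slides; z-score merges feature fluorescence and signal-to-noise across triplicate slides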
[4] = small molecules captured by biotinylated probe aFGF10 – biochemical, small-molecule microarray, fluorescence 635/667, stem cell growth factor project, primary screen (AID 1071); settings: higher = more signal;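 also: score merges 667 nm spot intensity and signal to noise from triplicate slides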
[5] = target: Neurogenic locus notch homolog protein 2 (Homo sapiens) (UniProt Q04721); assay: small molecules binding Notch2 protein – biochemical, small-molecule microarray, 635 nm fluorescence, stem cell growth factors, primary screen (AID 1073); settings: higher = more signal
[6] = target: Pro-neuregulin-1, membrane-bound isoform (Homo sapiens) (UniProt Q02297); assay: small molecules binding neuregulin-1 protein – biochemical, small-molecule microarray, fluorescence 635/667, psychiatric disease protein project, primary screen (AID 1075); settings: NRG1 binding, 635 nm fluorescence, higher = more signal;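 also: score combines 667 nm spot fluorescence with signal to noise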
[7] = tested on: Neuregulin-1 EGF-like domain; assay: small molecules binding NRG1 EGF domain – biochemical, small-molecule microarray, 635 nm fluorescence, primary screen (AID 1081); settings: higher = more signal;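 also: binding of the protein to compounds printed on small-molecule microarray slides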
[8] = FRG1 expression reporter modulators in myotubes – cell-based, C2C12 myotubes, firefly/Renilla luciferase, luminescence, FRG1 inhibition for FSHD, primary screen (AID 1084); settings: FRG1 promoter luciferase, higher = more signal, called active from +8 up or from −8 down
[9] = small molecules captured by biotinylated probe aFST – biochemical, small-molecule microarray, fluorescence 635/667, stem cell growth factor project, primary screen (AID 1086); settings: higher = more signal;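 also: score merges 667 nm fluorescence with signal-to-noise of each printed compound spot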
[10] = binders of probe aHhip on microarray, primary screen, stem cell growth factor project, biochemical, small-molecule microarray, fluorescence 635/667 (AID 1087); settings: higher = more signal;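 also: score merges spot fluorescence at 667nm with spot signal to noise ratio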
[11] = tested on: PRMT1 (protein arginine N-methyltransferase 1); assay: small molecules binding arginine methyltransferase PRMT1 – biochemical, small-molecule microarray, 635 nm fluorescence, primary screen (AID 1088); settings: higher = more signal;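 also: binding of Prmt1 protein to compounds spotted on small-molecule microarray slides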
[12] = growth effects on S. cerevisiae YJM789 – YJM789 clinical isolate, OD600, 24 h, basal, primary screen (AID 1089); settings: higher = more signal, called active from +8 up or from −8 down;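 also: growth of clinical yeast isolate S. cerevisiae YJM 789 seeded 1000 cells per well; test concentration not given here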
[13] = S. pombe growth modifiers, basal conditions – strain 972, OD600, 24 h, no modulator, primary screen (AID 1090);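 also: basal condition with compound alone and no growth modifier present; test concentration not given here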; settings: S. pombe 972 growth, higher = more signal, called active from +8 up or from −8 down
[14] = budding yeast growth modifiers under rapamycin – strain BY4716, OD600, 96 h, primary screen (AID 1091); also: test concentration not given here; settings: S. cerevisiae BY4716 + rapamycin, higher = more signal, called active from +8 up or from −8 down
[15] = target: Torsin-1A-interacting protein 2 (Homo sapiens) (UniProt Q8NFQ8); assay: small molecules binding lysate-expressed LULL1 – cell lysate, human LULL1 lysate, 635/667 nm fluorescence, primary screen (AID 1092); settings: small-molecule microarray, hLULL1 lysate binding, 635 nm fluorescence; higher = more signal;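 also: probe is lysate of COS7 cells overexpressing human LULL1; score merges per-feature 667 nm fluorescence with signal-to-noise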
[16] = optical density change of DRC41 E. coli – strain DRC41, OD650, 24 h, E. coli filamentation project, primary screen (AID 1093);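 also: MC1000 strain lacking acrAB efflux and sulA so SOS filamentation is blocked; test concentration not given here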; settings: E. coli DRC41 growth, higher = more signal, called active from +8 up or from −8 down
[17] = probe aLefty2 binding to arrayed compounds – biochemical, biotinylated probe, 635/667 nm fluorescence, primary screen (AID 1094); settings: small-molecule microarray, higher = more signal;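 also: score merges spot fluorescence near 667 nm with spot signal-to-noise ratio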
[18] = tested on: Noggin (protein binding on small-molecule microarray); assay: small molecules binding Noggin protein – biochemical, 635/667 nm fluorescence, primary screen (AID 1095); settings: 635 nm fluorescence, higher = more signal;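 also: score merges 667 nm feature fluorescence with signal to noise over triplicate slides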
[19] = target: Neurogenic locus notch homolog protein 3 (Homo sapiens) (UniProt Q9UM47); assay: small molecules binding NOTCH3 protein – biochemical, 635/667 nm fluorescence, primary screen (AID 1096); settings: small-molecule microarray, 635 nm fluorescence, higher = more signal
[20] = probe aEGFR binding to arrayed compounds – biochemical, biotinylated probe, 635/667 nm fluorescence, primary screen (AID 1097); settings: small-molecule microarray, higher = more signal;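 also: probe is a biotinylated anti-EGFR antibody binding compounds printed on slides; score combines fluorescence near 667 nm and signal to noise of each spot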

Sequence of Neurogenic locus notch homolog protein 3 (Homo sapiens) (Q9UM47 whole entry, looked up): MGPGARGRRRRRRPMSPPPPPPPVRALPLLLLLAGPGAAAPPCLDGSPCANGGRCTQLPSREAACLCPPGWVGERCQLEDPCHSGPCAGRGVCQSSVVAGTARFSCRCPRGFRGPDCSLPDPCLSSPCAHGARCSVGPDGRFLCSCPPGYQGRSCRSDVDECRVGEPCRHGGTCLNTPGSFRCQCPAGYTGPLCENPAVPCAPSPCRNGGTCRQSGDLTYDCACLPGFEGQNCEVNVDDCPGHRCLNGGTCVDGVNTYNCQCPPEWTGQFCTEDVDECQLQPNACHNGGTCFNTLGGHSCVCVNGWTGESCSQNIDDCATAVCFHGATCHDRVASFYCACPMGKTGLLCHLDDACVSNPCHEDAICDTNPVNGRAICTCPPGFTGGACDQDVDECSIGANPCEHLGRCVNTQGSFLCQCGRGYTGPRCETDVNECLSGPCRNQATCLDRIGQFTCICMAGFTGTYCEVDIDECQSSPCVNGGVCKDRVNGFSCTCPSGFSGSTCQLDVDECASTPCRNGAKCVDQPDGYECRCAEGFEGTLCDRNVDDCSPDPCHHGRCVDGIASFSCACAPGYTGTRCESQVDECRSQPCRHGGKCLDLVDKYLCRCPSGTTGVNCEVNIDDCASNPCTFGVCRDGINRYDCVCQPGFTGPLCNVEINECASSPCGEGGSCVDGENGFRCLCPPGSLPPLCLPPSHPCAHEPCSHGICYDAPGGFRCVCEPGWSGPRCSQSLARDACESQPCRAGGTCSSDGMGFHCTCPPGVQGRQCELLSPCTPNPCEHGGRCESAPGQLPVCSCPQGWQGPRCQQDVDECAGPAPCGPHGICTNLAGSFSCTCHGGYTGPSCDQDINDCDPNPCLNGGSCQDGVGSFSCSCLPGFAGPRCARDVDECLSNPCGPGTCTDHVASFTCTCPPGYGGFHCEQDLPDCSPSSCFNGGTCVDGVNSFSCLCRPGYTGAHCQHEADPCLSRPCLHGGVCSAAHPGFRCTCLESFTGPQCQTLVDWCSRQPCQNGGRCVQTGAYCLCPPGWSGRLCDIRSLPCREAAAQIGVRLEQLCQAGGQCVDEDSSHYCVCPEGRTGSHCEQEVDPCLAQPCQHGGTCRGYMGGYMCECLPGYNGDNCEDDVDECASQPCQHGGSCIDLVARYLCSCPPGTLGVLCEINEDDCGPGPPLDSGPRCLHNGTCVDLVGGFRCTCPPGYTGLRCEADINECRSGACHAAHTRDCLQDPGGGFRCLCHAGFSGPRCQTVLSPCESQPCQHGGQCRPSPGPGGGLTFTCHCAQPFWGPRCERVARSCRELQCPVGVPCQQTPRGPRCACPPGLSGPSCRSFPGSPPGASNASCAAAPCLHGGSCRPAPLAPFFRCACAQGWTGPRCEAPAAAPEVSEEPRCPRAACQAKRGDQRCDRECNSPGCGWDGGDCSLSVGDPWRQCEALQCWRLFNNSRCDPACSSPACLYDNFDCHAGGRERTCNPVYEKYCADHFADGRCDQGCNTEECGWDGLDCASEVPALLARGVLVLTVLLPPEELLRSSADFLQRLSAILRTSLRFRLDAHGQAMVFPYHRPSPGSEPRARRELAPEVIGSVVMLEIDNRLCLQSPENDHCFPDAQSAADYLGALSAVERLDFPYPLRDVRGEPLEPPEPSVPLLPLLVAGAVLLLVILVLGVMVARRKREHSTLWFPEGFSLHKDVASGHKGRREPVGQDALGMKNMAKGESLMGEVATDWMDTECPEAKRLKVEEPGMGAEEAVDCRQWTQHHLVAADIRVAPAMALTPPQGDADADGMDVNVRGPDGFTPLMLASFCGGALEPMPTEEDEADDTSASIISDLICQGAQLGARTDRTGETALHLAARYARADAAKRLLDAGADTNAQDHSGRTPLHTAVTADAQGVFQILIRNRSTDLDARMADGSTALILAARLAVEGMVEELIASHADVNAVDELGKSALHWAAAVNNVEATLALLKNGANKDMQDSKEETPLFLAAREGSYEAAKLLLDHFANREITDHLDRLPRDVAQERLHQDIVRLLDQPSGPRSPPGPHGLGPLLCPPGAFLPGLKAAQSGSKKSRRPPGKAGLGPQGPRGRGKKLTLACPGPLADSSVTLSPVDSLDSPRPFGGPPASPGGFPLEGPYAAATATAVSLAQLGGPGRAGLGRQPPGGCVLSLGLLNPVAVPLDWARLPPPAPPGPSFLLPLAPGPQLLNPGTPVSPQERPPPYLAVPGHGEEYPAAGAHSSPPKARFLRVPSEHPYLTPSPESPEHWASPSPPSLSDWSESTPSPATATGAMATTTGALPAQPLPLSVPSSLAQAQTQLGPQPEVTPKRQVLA
Sequence of Pro-neuregulin-1, membrane-bound isoform (Homo sapiens) (Q02297 whole entry, looked up, the tested form may be a part, canonical isoform): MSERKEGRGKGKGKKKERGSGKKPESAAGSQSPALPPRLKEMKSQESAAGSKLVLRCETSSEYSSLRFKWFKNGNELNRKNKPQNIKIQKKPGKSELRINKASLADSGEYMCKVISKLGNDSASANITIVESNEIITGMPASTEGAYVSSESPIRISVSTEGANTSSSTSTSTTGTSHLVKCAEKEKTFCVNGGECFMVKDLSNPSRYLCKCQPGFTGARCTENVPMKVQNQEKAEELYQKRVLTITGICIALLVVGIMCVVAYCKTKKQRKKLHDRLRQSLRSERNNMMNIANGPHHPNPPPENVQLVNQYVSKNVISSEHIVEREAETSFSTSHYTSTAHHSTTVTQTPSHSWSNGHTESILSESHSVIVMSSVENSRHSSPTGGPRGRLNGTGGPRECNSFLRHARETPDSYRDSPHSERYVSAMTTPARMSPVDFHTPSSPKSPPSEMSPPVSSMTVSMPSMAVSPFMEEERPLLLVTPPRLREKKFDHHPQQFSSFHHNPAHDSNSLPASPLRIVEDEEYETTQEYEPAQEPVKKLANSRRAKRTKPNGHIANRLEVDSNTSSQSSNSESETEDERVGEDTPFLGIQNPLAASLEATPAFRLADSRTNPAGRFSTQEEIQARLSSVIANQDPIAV
Sequence of Torsin-1A-interacting protein 2 (Homo sapiens) (Q8NFQ8 whole entry, looked up): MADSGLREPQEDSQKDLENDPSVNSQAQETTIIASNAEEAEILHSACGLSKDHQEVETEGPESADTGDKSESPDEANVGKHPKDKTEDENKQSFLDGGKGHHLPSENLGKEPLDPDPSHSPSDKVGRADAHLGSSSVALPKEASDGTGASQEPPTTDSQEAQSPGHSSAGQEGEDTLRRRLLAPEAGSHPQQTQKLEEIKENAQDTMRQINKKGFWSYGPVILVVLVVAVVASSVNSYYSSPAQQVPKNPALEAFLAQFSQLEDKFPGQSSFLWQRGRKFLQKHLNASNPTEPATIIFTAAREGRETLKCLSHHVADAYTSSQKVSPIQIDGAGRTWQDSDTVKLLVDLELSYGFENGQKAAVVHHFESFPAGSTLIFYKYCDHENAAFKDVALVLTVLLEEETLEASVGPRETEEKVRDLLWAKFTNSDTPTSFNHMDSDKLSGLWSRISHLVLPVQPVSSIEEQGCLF

| Compound | composite z-score [1] | composite z-score [2] | composite z-score [3] | composite z-score [4] | composite z-score [5] | composite z-score [6] | composite z-score [7] | z-score [8] | composite z-score [9] | composite z-score [10] | composite z-score [11] | z-score [12] | z-score [13] | z-score [14] | composite z-score [15] | z-score [16] | composite z-score [17] | composite z-score [18] | composite z-score [19] | composite z-score [20] |
| --- | --- | --- | --- | --- | --- | --- | --- | --- | --- | --- | --- | --- | --- | --- | --- | --- | --- | --- | --- | --- |
| COc1ccc(CCN2C(=O)[C@@]3(Cc4ccccc42)c2ccccc2C(=O)N(Cc2ccccc2C(F)(F)F)[C@H]3c2ccc(CO)cc2)cc1 | -0.402 | -0.0678 | -0.128 | -0.106 | -0.112 | -0.112 | 0.791 | 0.453 (inactive) | -0.256 | -0.0994 | 0.67 | 0.276 (inactive) | -0.414 (inactive) | -1.68 (inactive) | 0.568 | -2.33 (inactive) | 0.0077 | 0.451 | -0.39 | -0.276 |
| CC(C)(C)C(=O)N[C@@H](c1ccc(Cl)cc1)[C@]1(C)C[C@H]1C1CCCCC1 | 1.05 | 0.845 | 0.282 | 0.57 | 1.51 | 2.09 | 1.19 | -1.52 (inactive) | 1.47 | 0.0053 | 1.05 | 0.553 (inactive) | 0.613 (inactive) | -0.104 (inactive) | 3.61 | -0.21 (inactive) | 0.43 | -0.486 | 1.05 | 0.106 |
| O=C1OCCC/C=C\[C@H]2OC34C=CCN(CCN5CCOCC5)C(=O)[C@H]3N(CCCO)C(=O)[C@@H]4C12 (stereo not given in full) | -0.0893 | 0.95 | -0.168 | -1.07 | -0.793 | 1.47 | 0.993 | 0.562 (inactive) | -0.209 | -0.216 | -0.622 | -1.35 (inactive) | -0.632 (inactive) | -0.595 (inactive) | 3.54 | -0.44 (inactive) | -0.381 | -0.813 | -0.93 | -0.199 |
| COCCOC(=O)N1C(=O)[C@@]2(c3cc(C#Cc4ccc(OC)cc4)ccc31)[C@H](C(N)=O)[C@H]1C(=O)O[C@H](c3ccccc3)[C@H](c3ccccc3)N1[C@@H]2c1ccccc1OCCO | 0.214 | 2.16 | 0.0918 | 1.11 | 1.53 | 1.64 | 1.27 | -1.26 (inactive) | 0.433 | 0.0431 | 1.54 | 1.05 (inactive) | 0.649 (inactive) | 3.72 (inactive) | 2.33 | 0.071 (inactive) | 0.306 | 1.55 | 1.08 | 0.245 |
| C=CCNC(=O)[C@H]1[C@@H]2C(=O)O[C@@H](c3ccccc3)[C@@H](c3ccccc3)N2[C@@H](c2ccc(OCCO)cc2)[C@]12C(=O)N(C(=O)OCCOC)c1ccccc12 | -0.268 | 0.847 | 0.0732 | 0.591 | 1.45 | 1.53 | 1.38 | -2.56 (inactive) | 0.854 | 0.251 | 1.54 | 2.07 (inactive) | 0.0313 (inactive) | 4.62 (inactive) | 3.07 | 0.909 (inactive) | 0.0316 | 1.09 | 1.04 | 0.107 |
| CCc1oc(CC[C@@H](CO)NC(=O)NCCn2cc(C3(O)CCCCC3)nn2)c(C(=O)OC)c1C(=O)OC | -0.33 | 0.979 | -0.0549 | 0.809 | 0.924 | 0.172 | 1.23 | 0.306 (inactive) | 0.457 | -0.353 | 1.32 | 0.458 (inactive) | -0.173 (inactive) | -0.874 (inactive) | 0.775 | -1.2 (inactive) | -0.0615 | 1.39 | 0.939 | 0.0473 |
